# How the values were obtained:
# Assay in all cases: PBM binding z-score (relative to random genomic background probes); higher = stronger binding; sequences stand for … in GC…GCGATTGACAGCGTAGAATGAAGG
# [1] = tested on: FXR:RXRa (NR concentration 270 nM, RXRa partner concentration 90 nM)
# Summary of the method: (§1)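 Random background probes are the reference for binding z-scores. These scores derive from regression-normalized fluorescence on custom Agilent 4×180K protein-binding microarrays incubated 1 h with ligand-free nuclear receptor dimers. Binding was detected with antibodies against each partner (one per run).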
# [2] = tested on: LXRa:RXRa (NR concentration 270 nM, RXRa partner concentration 90 nM)
# Summary of the method: as §1
# [3] = tested on: LXRa homodimer (NR concentration 270 nM)
# Summary of the method: as §1
# [4] = tested on: LXRb:RXRa (NR concentration 270 nM, RXRa partner concentration 90 nM)
# Summary of the method: as §1
# [5] = tested on: LXRb homodimer (NR concentration 270 nM)
# Summary of the method: as §1
# [6] = tested on: PPARa:RXRa (NR concentration 270 nM, RXRa partner concentration 90 nM)
# Summary of the method: as §1
# [7] = tested on: PPARg:RXRa (NR concentration 180 nM, RXRa partner concentration 90 nM)
# Summary of the method: as §1
# [8] = tested on: PPARg:RXRa 270nM:90nM, anti-RXR (NR concentration 270 nM, RXRa partner concentration 90 nM)
# Summary of the method: as §1
# [9] = tested on: PPARg:RXRa 30nM:10nM, anti-RXR (NR concentration 30 nM, RXRa partner concentration 10 nM)
# Summary of the method: as §1
# [10] = tested on: PPARg:RXRa 90nM:30nM, anti-RXR (NR concentration 90 nM, RXRa partner concentration 30 nM)
# Summary of the method: as §1
# [11] = tested on: PPARg:RXRa DBDmut IVT, anti-RXR (DBD mutation: RXRa K156A/R161A, NR concentration 270 nM, RXRa partner concentration 90 nM)
# Summary of the method: as §1
# [12] = tested on: PPARg:RXRa IVT, anti-PPARg (NR concentration 270 nM, RXRa partner concentration 90 nM)
# Summary of the method: as §1
# [13] = tested on: PPARg DBDmut:RXRa IVT, anti-PPARg (DBD mutation: PPARg1 K132A/R137A, NR concentration 270 nM, RXRa partner concentration 90 nM)
# Summary of the method: as §1
# [14] = tested on: PPARg DBDmut IVT, anti-PPARg (DBD mutation: PPARg1 K132A/R137A, NR concentration 270 nM)
# Summary of the method: as §1
# [15] = tested on: PPARg homodimer (NR concentration 180 nM)
# Summary of the method: as §1
# [16] = tested on: PXR:RXRa (NR concentration 270 nM, RXRa partner concentration 90 nM)
# Summary of the method: as §1
# [17] = tested on: PXR homodimer (NR concentration 270 nM)
# Summary of the method: as §1
# [18] = tested on: RARa:RXR (NR concentration 270 nM, RXRa partner concentration 90 nM)
# Summary of the method: as §1
# [19] = tested on: RARa homodimer (NR concentration 270 nM)
# Summary of the method: as §1
# [20] = tested on: RARb:RXRa (NR concentration 270 nM, RXRa partner concentration 90 nM)
# Summary of the method: as §1
Sequence,PBM binding z-score [1],PBM binding z-score [2],PBM binding z-score [3],PBM binding z-score [4],PBM binding z-score [5],PBM binding z-score [6],PBM binding z-score [7],PBM binding z-score [8],PBM binding z-score [9],PBM binding z-score [10],PBM binding z-score [11],PBM binding z-score [12],PBM binding z-score [13],PBM binding z-score [14],PBM binding z-score [15],PBM binding z-score [16],PBM binding z-score [17],PBM binding z-score [18],PBM binding z-score [19],PBM binding z-score [20]
CGAACTAGGTTATTGACAGGACAGTGAATAGTAA,0.276,0.886,0.37,0.406,-0.0993,2.09,2.41,2.12,0.574,1.47,5.85,5.11,0.805,0.514,0.855,0.198,0.237,0.554,0.372,0.837
GGAACGAGGGCACAGTTGATAGCATCTGTCGACG,0.318,0.136,-0.684,-0.053,-0.903,1.95,3.25,3.63,1.56,3.28,3.74,3.92,0.579,-0.629,0.434,0.227,-0.335,0.367,-0.231,2.02
CCAGACAGGTGAAAGGGAACTCAGTCTGGTACGC,-0.208,-0.0389,-0.366,-0.0234,-0.681,1.63,2.51,3.24,1.06,2.69,1.08,1.02,0.273,-0.448,0.717,-0.0959,-0.23,0.13,0.262,0.537
ATATGTAGGTAATCGGGTCATTCAGTTTGCGCAT,1.83,1.79,0.62,2.26,0.648,4.67,6.27,5.56,3.33,4.77,7.17,7.38,2.95,2.04,1.76,2.84,6.06,2.79,1.35,1.6
TCATATAGGTAAAAGGTGACAGTCGGTGTGGTAA,1.88,1.46,-0.178,1.61,0.00468,5.19,9.43,8.82,8.45,9.66,5.71,5.54,2.29,1.71,1.76,1.36,1.05,2.14,1.41,1.7
TGAATGAAGTTATAAGATCAGGGAACGTTGCAAA,-0.521,-0.697,-0.369,-0.457,-0.454,-0.296,0.116,-0.239,0.157,-0.0808,-1.2,-0.333,0.559,0.214,-0.63,-0.502,-0.359,-0.42,0.115,-1.82
